About 3,300 (8.5%) of roughly 39,000 compounds were called active. This is one part of a sample in which actives are shown more often than they occur.
Test system: HepG2
Test: cytotoxicity call (relative viability < 0.9)
Settings: 10 µM

Row | Structure (SMILES) | cytotoxicity call
1 | C[C@@H]1CCCCO[C@@H](CN(C)C(=O)Nc2ccc3c(c2)OCO3)[C@H](C)CN([C@H](C)CO)C(=O)c2cc(NC(=O)NC3CCCCC3)ccc2O1 | inactive
2 | O=C(NN=Cc1ccc([N+](=O)[O-])o1)c1ccc(O)cc1 | active
3 | C[C@H](CO)N1C[C@H](C)[C@@H](CN(C)Cc2ccc(Oc3ccccc3)cc2)Oc2ccc(NC(=O)Nc3ccc4c(c3)OCO4)cc2C1=O | inactive
4 | COc1ccc(NC(=O)N(C)C[C@H]2Oc3c(NS(=O)(=O)c4cn(C)cn4)cccc3C(=O)N([C@@H](C)CO)C[C@H]2C)cc1 | inactive
5 | COc1ccc(CN(C)C[C@@H]2OCCCC[C@@H](C)Oc3ccc(NC(=O)Nc4c(C)noc4C)cc3C(=O)N([C@@H](C)CO)C[C@@H]2C)cc1 | inactive
6 | C[C@H]1CCCCO[C@H](CN(C)S(=O)(=O)c2ccc(F)cc2)[C@@H](C)CN([C@@H](C)CO)C(=O)c2cc(NC(=O)Nc3ccc(C(F)(F)F)cc3)ccc2O1 | inactive
7 | CC(=O)N[C@@H]1[C@@H](OCCOc2ccc(Cl)cc2C)O[C@H](CO)[C@H](O)[C@@H]1O | inactive
8 | C[C@H](CO)N1C[C@H](C)[C@H](CN(C)C(=O)Nc2cccc(C(F)(F)F)c2)OCc2ccccc2-c2c(n(C)c3ccccc23)C1=O | inactive
9 | CC(N)(Cc1cccc(O)c1)C(=O)O (stereo not given) | inactive
10 | O=C(Nc1ccc2ccccc2c1)c1ccc(Cl)cc1Cl | inactive
11 | Cc1noc(C)c1S(=O)(=O)N(C)C[C@@H]1Oc2ccc(NC(=O)CCCN(C)C)cc2C(=O)N([C@@H](C)CO)C[C@@H]1C | inactive
12 | C[C@@H]1CN([C@@H](C)CO)S(=O)(=O)c2ccc(-c3ccc(C(=O)N(C)C)cc3)cc2O[C@H]1CN(C)C(=O)C1CCOCC1 | inactive
13 | Cc1ccc(S(=O)(=O)N(C)C[C@H]2Oc3ccc(NS(=O)(=O)c4ccc(F)cc4)cc3CC(=O)N([C@@H](C)CO)C[C@H]2C)cc1 | inactive
14 | O=C(C[C@H]1C[C@H]2c3cc(NC(=O)c4ccc5c(c4)OCO5)ccc3O[C@H]2[C@H](CO)O1)NCc1ccc(Oc2ccccc2)cc1 | active
15 | O=C(C[C@@H]1CC[C@@H](NC(=O)c2cccnc2)[C@H](CO)O1)NCCN1CCCCC1 | inactive
16 | CCN(CC)C(=O)C(C#N)=Cc1cc(O)c(O)c([N+](=O)[O-])c1 | inactive
17 | C[C@H](CO)N1C[C@H](C)[C@@H](CN(C)C(=O)NC2CCCCC2)OCCCC[C@H](C)Oc2ccc(NC(=O)Nc3ccc(F)cc3)cc2C1=O | inactive
18 | C[C@H]1CCCCO[C@H](CN(C)C(=O)Nc2ccc3c(c2)OCO3)[C@@H](C)CN([C@@H](C)CO)C(=O)c2cc(NC(=O)Nc3cccc4ccccc34)ccc2O1 | inactive
19 | C[C@H]1CN([C@@H](C)CO)C(=O)Cc2cc(NC(=O)CCCN(C)C)ccc2O[C@@H]1CN(C)Cc1ccc(Oc2ccccc2)cc1 | active
20 | C[C@@H]1CN([C@H](C)CO)C(=O)c2cc(C3=CCCCC3)cnc2O[C@@H]1CN(C)C(=O)CN1CCOCC1 | inactive
21 | CC(=O)NCCCC[C@@H]1NC(=O)[C@H]2C[C@@H](C(=O)NCCCC[N+](C)(C)C)[C@@H](c3cccc(OCCO)c3)N2C1=O | inactive

Row | Structure (SMILES) | cytotoxicity call
22 | CN(C)CCN1C[C@@H]2CN(C(=O)[C@H]3CCOC3)C[C@H]2C1=O | inactive
23 | Cc1noc(C)c1NC(=O)N[C@@H]1CC[C@H](CC(=O)NCCCN(C)C)O[C@@H]1CO | inactive
24 | C[C@@H]1CCCCO[C@H](CN(C)Cc2ccc3c(c2)OCO3)[C@@H](C)CN([C@@H](C)CO)C(=O)c2cc(NC(=O)NC3CCCCC3)ccc2O1 | active
25 | C[C@H](CO)N1C[C@H](C)[C@@H](CN(C)S(=O)(=O)c2ccc(Cl)cc2)Oc2ccc(NS(C)(=O)=O)cc2C1=O | inactive
26 | C[C@@H]1CCCCO[C@@H](CN(C)Cc2ccccc2)[C@H](C)CN([C@@H](C)CO)C(=O)c2cc(NC(=O)Nc3ccc(C(F)(F)F)cc3)ccc2O1 | active
27 | C[C@H](CO)N1C[C@H](C)[C@@H](CN(C)Cc2ccc(-c3ccccc3)cc2)Oc2ccc(NC(=O)CCC(F)(F)F)cc2CC1=O | inactive
28 | Cc1cc(C(=O)Nc2cccc3c2O[C@H](CN(C)S(=O)(=O)c2ccc(F)cc2)[C@@H](C)CN([C@@H](C)CO)C3=O)n(C)n1 | inactive
29 | C[C@@H]1CN([C@H](C)CO)C(=O)Cc2cc(NC(=O)CCCCCC(=O)Nc3ccccc3N)ccc2O[C@H]1CN(C)CC1CCCCC1 | inactive
30 | C[C@@H]1CCCCO[C@H](CN(C)Cc2ccc(C(F)(F)F)cc2)[C@H](C)CN([C@H](C)CO)C(=O)c2cc(NS(=O)(=O)c3ccccc3)ccc2O1 | inactive
31 | C[C@H](CO)N1C[C@H](C)[C@H](CN(C)C(=O)Nc2ccccc2)OCCCC[C@H](C)Oc2ccc(NC(=O)Nc3ccc(C(F)(F)F)cc3)cc2C1=O | inactive
32 | C[C@H](CO)N1C[C@H](C)[C@@H](CN(C)C(=O)Nc2ccccc2)OCCCC[C@H](C)Oc2ccc(NC(=O)Nc3ccc(C(F)(F)F)cc3)cc2C1=O | inactive
33 | COc1ccc(S(=O)(=O)Nc2ccc3c(c2)C(=O)N([C@H](C)CO)C[C@@H](C)[C@@H](CN(C)Cc2ccc4c(c2)OCO4)OCCCC[C@@H](C)O3)cc1 | inactive
34 | C[C@@H]1CN([C@@H](C)CO)C(=O)c2cccc(NS(=O)(=O)c3cccs3)c2O[C@@H]1CN(C)Cc1ccc(-c2ccccc2)cc1 | active
35 | CC(C)NC(=O)Nc1cccc2c1O[C@H](CN(C)C(=O)NC1CCCCC1)[C@@H](C)CN([C@@H](C)CO)C2=O | inactive
36 | C[C@@H]1CCCCO[C@@H](CN(C)CC2CCCCC2)[C@H](C)CN([C@H](C)CO)C(=O)c2cc(NS(=O)(=O)c3ccc(F)cc3)ccc2O1 | inactive
37 | Cc1coc2c1C(=O)C(=O)c1c-2ccc2c1CCCC2(C)C | active
38 | CN(Cc1cnc2nc(N)nc(N)c2n1)c1ccc(C(=O)NC(CCC(=O)O)C(=O)O)cc1.O (stereo not given) | active
39 | C[C@@H]1CN([C@@H](C)CO)S(=O)(=O)c2ccc(C#CCN(C)C)cc2O[C@H]1CN(C)S(=O)(=O)c1cccc(F)c1 | inactive
40 | Cc1ccc(S(=O)(=O)N2C[C@@H](O)COC[C@H]3O[C@H](CC(=O)NCc4ccccc4Cl)CC[C@@H]32)cc1 | inactive
41 | CC(C)NC(=O)N(C)C[C@H]1Oc2c(NC(=O)NC3CCCCC3)cccc2C(=O)N([C@@H](C)CO)C[C@H]1C | inactive

— the antibiotic and cytotoxicity screens of Wong et al. (2023)
